# Measured values: PubChem BioAssay (Tox21)
# Inconclusive results are not listed. Entries that show only a call come without a potency. Activity calls are given as the source filed them. Calls follow the shape of the dose curve; as a rule, active = well fitted activation curve with a large enough effect in the signal ratio in the repeat runs (not every such curve was filed as active); inconclusive = weak or mixed curves, or effect the other way; inactive = no such curve, though single readings can be large or run the other way; the % refers to the signal ratio.
# Biological target: Peroxisome proliferator-activated receptor gamma (Homo sapiens) (UniProt P37231)
# Sequence (P37231 whole entry, looked up): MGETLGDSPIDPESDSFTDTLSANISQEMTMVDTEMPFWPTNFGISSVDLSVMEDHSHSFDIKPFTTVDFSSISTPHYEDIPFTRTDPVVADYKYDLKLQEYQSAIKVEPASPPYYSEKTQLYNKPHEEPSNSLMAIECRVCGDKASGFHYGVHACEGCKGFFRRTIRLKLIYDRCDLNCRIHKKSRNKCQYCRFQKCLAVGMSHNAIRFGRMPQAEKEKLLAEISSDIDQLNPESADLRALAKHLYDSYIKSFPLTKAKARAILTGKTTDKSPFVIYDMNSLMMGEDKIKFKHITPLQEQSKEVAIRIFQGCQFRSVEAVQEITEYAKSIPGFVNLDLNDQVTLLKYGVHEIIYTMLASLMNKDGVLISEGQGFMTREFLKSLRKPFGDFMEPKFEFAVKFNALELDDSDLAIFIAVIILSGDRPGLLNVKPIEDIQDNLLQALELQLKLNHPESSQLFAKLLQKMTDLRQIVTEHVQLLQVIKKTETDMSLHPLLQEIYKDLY
# Test: qHTS assay to identify small molecule agonists of the peroxisome proliferator-activated receptor gamma (PPARg) signaling pathway (AID 743094)
# Details: HEK293H PPARg-UAS-bla, beta-lactamase FRET ratio, 17 h; series mostly up to 57 µM
# Procedure, shortened: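 Following 5 h plating at 37C, PPARg-bla HEK293H cells receive compound or DMSO for 17 h; fluorescence intensity is recorded after LiveBLAzer B/G loading for 1 h at room temperature.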
# Potency is read from the fitted curve at half-maximal effect.
row,SMILES,Potency
1,CC1CC(C)C(=O)C1=O (configuration not stated),inactive
2,O=C=Nc1cccc(C(F)(F)F)c1,inactive
3,O=C(OCC(O)CO)c1ccccc1Nc1ccnc2cc(Cl)ccc12 (configuration not stated),inactive
4,CCCCCCCCN,inactive
5,O=Cc1c2ccccc2c(Cl)c2ccccc12,9.53 µM (active)
6,CCC=CC#N,inactive
7,C=CC(=O)[O-].C=CC(=O)[O-].[Zn+2],inactive
8,CO/N=C(/C(=O)N[C@@H]1C(=O)N2C(C(=O)O)=C(COC(N)=O)CS[C@H]12)c1ccco1,inactive
9,C=C1CCC2CC1C2(C)C (configuration not stated),inactive
10,Cc1ccc(OC(=O)c2ccccc2O)cc1,inactive
11,O=C(O)CCC(=O)C(=O)O,inactive
12,C=C1c2cccc(O)c2C(O)=C2C(=O)[C@]3(O)C(O)=C(C(N)=O)C(=O)[C@@H](N(C)C)[C@@H]3[C@@H](O)[C@H]12,inactive
13,CN1C(C(=O)Nc2ccccn2)=C(O)c2sccc2S1(=O)=O,inactive
14,Cc1cscn1,inactive
15,CC/C=C1/OC(=O)c2ccccc21,inactive
16,COc1cc(N)c(Cl)cc1C(=O)NC1CCN(CCCOc2ccc(F)cc2)CC1OC (configuration not stated),inactive
17,C=C(C)C(=O)OCCOCCOC(=O)C(=C)C,inactive
18,CC(=O)Oc1ccc([N+](=O)[O-])cc1CCl,inactive
19,O=C(Nc1cccc2c(=O)cc(-c3nn[nH]n3)oc12)c1ccc(OCCCCc2ccccc2)cc1,inactive
20,Cc1ccccc1N=C(N)Nc1ccccc1C,inactive
21,CCOC(=O)OC(C)OC(=O)[C@@H]1N2C(=O)[C@@H](NC(=O)[C@H](N)c3ccccc3)[C@H]2SC1(C)C (some centres not stated),inactive
22,CC1=Nc2ccc3ccccc3c2C1(C)C,inactive
